In the library only some 2.4% were active in any assay of this set; here they are far more common.
HSF1 inhib: HSF1 inhibitors in luciferase reporter cells, primary screen, cell-based, NIH3T3, luminescence; AID 2098, 2009; 0.77% of 300,000 active; NIH3T3-HGL HSE-luciferase, MG132-induced, luminescence 8 h; hits give low values; activity change, negative = inhibition, % at 7.5 µM (by protocol);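 active means more than half of replicate wells show activity change below -50%, luminescence cut by over half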;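 further: luciferase reports HSF-1 transcriptional activity via heat shock element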
TLR9-MyD88 block: inhibitors of TLR9-MyD88 association in cells, primary screen, cell-based, CHO, BLA complementation, fluorescence | CCF4 FRET ratio | AID 504734, 2011 | inhibition, % at 4.98 µM | Toll-like receptor 9 (Homo sapiens) + Myeloid differentiation primary response protein … | 0.21% of 340,000 active;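 active means inhibition above the mean over all tested compounds plus 3 SD, cut at about 21% in these data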
TLR4-MyD88 BLA: inhibitors of TLR4-MyD88 association in cells, primary screen, cell-based, HeLa CL3-4, BLA complementation, FRET ratio; HeLa CL3-4 TLR4/MyD88 BLA complementation; inhibition, % at 8.4 µM; Toll-like receptor 4 (Homo sapiens) + Myeloid differentiation primary response protein …; 0.18% of 200,000 active; in the data active means inhibition above about 25%
HSF1 activator: HSF-1 activators, primary screen, NIH3T3-HGL cells, MG132 stress, luminescence, single point. NIH3T3-HGL HSF-1 luciferase reporter, 8 h; 100% = twice DMSO control signal. activation, % at 9 µM. 1.7% of 300,000 active;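 active means mean replicate activation of at least 50% with a set share of replicates each reaching 50%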
NOD2-RIPK2 inh: NOD2-RIPK2 binding disruptors in cells, primary screen, fluorescence, CHO cells, BLA complementation; Receptor-interacting serine/threonine-protein kinase 2 (Homo sapiens), O43353; CCF4 ratio; inhibition, % at 4.98 µM; 0.38% of 360,000 active; in the data active means inhibition above about 21%
Large screens that a line does not name were inactive; ! = not confirmed by another sample.

CCOC(=O)CNC(=O)CSc1nnc(C)c(=O)[nH]1	HSF1 inhib -81
COc1ccc(S(=O)(=O)NCCCN2CCCC2=O)cc1OC	none (no result: TLR4-MyD88 BLA)
CCCCNC(=O)C1CCCN1C(=O)Nc1cccc(OC)c1 (stereo not drawn)	HSF1 inhib -52
COc1ccc(CNC(=O)OCCN2CCN(S(=O)(=O)c3ccc(C)cc3)CCC2=O)cc1	HSF1 inhib -67.8
NS(=O)(=O)c1ccc(NC2=CC(=O)C(=O)c3ccccc32)cc1	HSF1 inhib -70.0 (no result: TLR4-MyD88 BLA)
Brc1ccc(CSc2nnc(-c3ccccn3)n2Cc2ccco2)cc1	HSF1 activator 145.1
CCc1ccc(C(=O)NC(CCSC)C(=O)OC)cc1 (stereo not drawn)	HSF1 inhib -81
CC(CCC(=O)O)C1CC[C@H]2C3CCC4CC(=O)CCC4(C)[C@H]3CC(=O)C12C (stereo partly drawn)	HSF1 activator 58 (no result: TLR4-MyD88 BLA)
CC(C)C(NC(=O)c1ccccc1F)C(=O)NCCCn1ccnc1 (stereo not drawn)	none (no result: HSF1 inhib, TLR4-MyD88 BLA, HSF1 activator)
Fc1ccc(C2NC(=S)NC3=C2N2CCC3CC2)cc1 (stereo not drawn)	HSF1 activator 53.5
O=C(Nc1ccc(Cl)cc1)Nc1ccccc1C(=O)O	HSF1 activator 54.0
Cc1ccccc1-c1nnc(SCC(=O)NC2CCCC2)n1C	none (no result: TLR4-MyD88 BLA)
CCCS(=O)(=O)c1nc(S(=O)(=O)c2ccc(C)cc2)c(N2CCc3ccccc3C2)s1	HSF1 activator 54
Oc1c(CN2CCCC(C(F)(F)F)C2)cc(Cl)c2ccccc12 (stereo not drawn)	none (no result: TLR4-MyD88 BLA)
COc1cccc(-c2cc(C(=O)Nc3ccc([N+](=O)[O-])cn3)c3ccccc3n2)c1	none
Cc1ccc(NC(=O)c2cc3ccccc3oc2=O)cc1S(=O)(=O)N(C)C	HSF1 inhib -89 (no result: TLR9-MyD88 block)
Cc1ccc(-n2cc(CN3CCNC(=O)CC3)c(-c3cccc(C)c3)n2)cc1	none (no result: HSF1 inhib, HSF1 activator)
Cc1ccc(NC(=O)CCN2C(=O)C3CCCCC3C2=O)cc1[N+](=O)[O-] (stereo not drawn)	HSF1 inhib -53.2 (no result: TLR4-MyD88 BLA)
COC(=O)/C(=C/c1cccnc1)NC(=O)c1ccccc1	HSF1 activator 92
CCOC(=O)C1=CNS(=O)(=O)NC1c1ccc(C(=O)OC)cc1 (stereo not drawn)	none (no result: HSF1 inhib, TLR4-MyD88 BLA, HSF1 activator)
CCc1ccc(-c2nc(CS(=O)CC(=O)NCc3cccnc3)c(C)o2)cc1 (stereo not drawn)	HSF1 inhib -74
COc1ccc(CCNC(=O)c2cc(COc3c(C)cccc3C)on2)c(OC)c1	HSF1 activator 56 (no result: TLR4-MyD88 BLA)
O=[N+]([O-])c1ccc(-n2nnnc2-c2ccccc2)c([N+](=O)[O-])c1	HSF1 activator 231.0
O=C(CC(=O)c1ccccc1[N+](=O)[O-])c1ccccc1	HSF1 inhib -70 (no result: TLR9-MyD88 block, TLR4-MyD88 BLA, NOD2-RIPK2 inh)
Cc1ccc(Nc2ncnc3c2oc2ccccc23)cc1	none
CCOc1ccc(N2CC(C(=O)Nc3ccc4c(c3)OCO4)CC2=O)cc1 (stereo not drawn)	none
O=C(NC(=S)Nc1ccc2c(c1)OCCO2)c1ccco1	none (no result: TLR4-MyD88 BLA)
CC1CCN(c2nc3ccc(C(=O)NCCCN4CCCCC4)cc3s2)CC1	none (no result: TLR4-MyD88 BLA)
C=CCNc1ncnc2c1ncn2[C@H]1CN(CCOC)C[C@@H](CO)O1	none (no result: HSF1 inhib, TLR9-MyD88 block, TLR4-MyD88 BLA, HSF1 activator)
CN(N=Nc1ccc([N+](=O)[O-])cc1)c1ccccc1	HSF1 activator 74
COc1ccc(C(=O)C2CCCN(S(=O)(=O)C(C)C)C2)c(C)c1 (stereo not drawn)	HSF1 activator 62
CCOc1ccc(CCNC(=O)C(O)c2ccccc2)cc1 (stereo not drawn)	none
O=C(N/N=C/c1cn(-c2ccccc2)nc1-c1ccc2c(c1)OCCO2)c1ccncc1	HSF1 activator 107
Cc1c(C(=S)Nc2ccccc2)cnn1-c1ccccc1	HSF1 activator 62
COc1cc(C(=O)N2CCN(S(=O)(=O)c3ccc(C)cc3C)CC2)ccc1OCC(=O)N1CCOCC1	none (no result: HSF1 inhib, TLR4-MyD88 BLA, HSF1 activator)
COc1ccc(N2CCN(c3ncnc4c3cnn4-c3ccc(C)cc3C)CC2)cc1	HSF1 activator 76.6
Cc1cccc2sc(NC(=O)C3CCCO3)nc12 (stereo not drawn)	HSF1 activator 63.4
CCCCN(CC)c1nc(N)c2c(N)nc(OCC)cc2c1C#N	HSF1 activator 57.4
COc1cc(NC(=O)Cc2cccs2)ccc1-n1cnnn1	HSF1 activator 75.5
CCN(CC(=O)Nc1ccc(Br)cc1)C(=O)c1nc2nc(C)cc(C)n2n1	none (no result: HSF1 inhib, TLR4-MyD88 BLA, HSF1 activator)
COCCn1c(SCc2ccc(C)cc2)nc2c1c(=O)[nH]c(=O)n2C	none (no result: TLR9-MyD88 block, TLR4-MyD88 BLA)
Cc1cnc(C(=O)Nc2ccc(-n3cnnn3)cc2)cn1	none
COc1ccc(-c2cc(C(=O)N3CCCCCC3)c3ccccc3n2)c(OC)c1	HSF1 activator 79 (no result: TLR4-MyD88 BLA)
CCC(C)c1ccccc1N1CC(C(=O)N2CCN(S(=O)(=O)c3cccc([N+](=O)[O-])c3)CC2)CC1=O (stereo not drawn)	none (no result: HSF1 inhib, TLR4-MyD88 BLA, HSF1 activator)
COc1ccc2cc3c(N)nn(C(=O)c4ccc(Cl)c([N+](=O)[O-])c4)c3nc2c1	none
CCCn1nnc2ccccc2c1=O	none
O=[N+]([O-])c1ccc2nc(-c3ccccc3)oc2c1	HSF1 activator 61.7
Cc1ccc(OCCn2ncc3ccccc3c2=O)c(C)c1	none (no result: TLR4-MyD88 BLA)
Cc1cccc(NC2=C/C(=N/S(=O)(=O)c3cccs3)c3ccccc3C2=O)c1	none (no result: HSF1 inhib, HSF1 activator)
COc1ccc(OC)c2sc(N(CCCN(C)C)C(=O)c3ccc(S(=O)(=O)N4CCc5ccccc5C4)cc3)nc12	HSF1 inhib -68.6 (no result: TLR9-MyD88 block, TLR4-MyD88 BLA, NOD2-RIPK2 inh)
NC(=O)c1cc([N+](=O)[O-])ccc1NCc1ccc(N)cc1	none (no result: HSF1 inhib, TLR4-MyD88 BLA, HSF1 activator)
CCCCn1c(SCC(=O)OCC)nc2c(sc(=S)n2-c2ccccc2OC)c1=O	none (no result: TLR4-MyD88 BLA)
C[C@@H]1Cn2cnc(C(=O)NCC(=O)OC(C)(C)C)c2C(=O)N1	none (no result: HSF1 inhib, TLR4-MyD88 BLA, HSF1 activator)
CCCNC(=O)c1oc2ccc3c(c2c1C)C=CC(C)(C)O3	none (no result: TLR4-MyD88 BLA)
Cc1cccc(NC(=O)C(=O)NCCCc2ccccc2)c1	HSF1 activator 83 (no result: TLR9-MyD88 block, NOD2-RIPK2 inh)
COc1ccccc1-c1nnc(SC2CCc3ccccc3NC2=O)s1 (stereo not drawn)	HSF1 inhib -51.9
CCNC(=O)N(C)c1c(CC)nc2ccc(C(=O)N3CCN(C(C)=O)CC3)cn12	none (no result: HSF1 inhib, TLR9-MyD88 block, TLR4-MyD88 BLA, HSF1 activator)
C=CCc1ccc(OCc2ccc(C(=O)OC)o2)c(OC)c1	HSF1 activator 59
CCC(C)[C@H](NC(=O)N1CCCCCC1)C(=O)O (stereo partly drawn)	none (no result: TLR4-MyD88 BLA)
Cc1ccc(/C=C/c2nc3ccccc3s2)s1	HSF1 inhib -74.7
COc1ccc(C2CC(c3cccs3)=NN2C(=O)CCl)cc1OC (stereo not drawn)	HSF1 activator inconclusive (no result: TLR4-MyD88 BLA)
Cc1ccc(C2NC(=O)c3ccccc3N2)s1 (stereo not drawn)	HSF1 activator 67

Source: PubChem
